Measured values published in PubChem BioAssay (NCATS).
Inconclusive results are not listed. Calls of active or inactive are those of the source. Unless noted, calls follow the shape of the dose curve; as a rule, active = well fitted curve in the direction sought with a large enough effect; inconclusive = small, poorly fitted or top-dose-only effect, or another doubt; inactive = no such curve, though single readings can be large; an effect the other way counts as inactive or inconclusive.

How the values were obtained:
[1] = target: Glucocorticoid receptor (Homo sapiens) (UniProt P04150); assay: GR-EFC Redistribution (AID 451; calls by dose curve; also: potency is read from the fitted curve at half-maximal effect); details: CHO-K1 GR-EFC translocation, beta-gal luminescence, 2 h
Summary of the method: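 Translocation of GR-ED fusion to nuclear EA restores b-gal, read by luminescence after 1 h room-temperature detection. Engineered CHO-K1 biosensor cells, 1,000/well, exposed 2 h at 37 C to titrations up to 46 uM final.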

[2] = target: 3',5'-cyclic-AMP phosphodiesterase 4B (Homo sapiens) (UniProt Q07343); assay: qHTS Assay for Inhibitors of PDE-IV (AID 607; active = well fitted activation curve with a large enough effect in the main read-out, with a control signal flat, not every such curve was filed as active; also: % of control where 0% means no effect)
Summary of the method: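 The readout is membrane depolarisation from a cAMP-sensing CNG channel, detected with a potential dye at ex 535/em 590. Cells were HEK293-derived (endogenous PDE-IV) at 1000 cells/well, titrated up to 22.9 uM final.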

[3] = target: Cytochrome P450 2D6 (Homo sapiens) (UniProt P10635); assay: qHTS Assay for Inhibitors and Substrates of Cytochrome P450 2D6 (AID 891); also: potency is read from the fitted curve at half-maximal effect; nearly all actives have a fitted effect of over 60% in size
Summary of the method: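 Human CYP2D6 (5 nM) with 30 uM Luciferin-ME EGE (at Km) in 100 mM KPO4, compound preincubated 10 min, then NADPH regeneration system for 60 min at room temperature. Luciferin read by luminescence; normalized to 1.43 uM quinidine.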

[4] = qHTS Assay for Lipid Storage Modulators (AID 1519; calls by dose curve; also: potency is read from the fitted curve at half-maximal effect); details: Drosophila S3 cells, BODIPY lipid droplet/cell ratio, laser cytometry, cells loaded with oleic acid; for activity change, negative = inhibition: at 57.5 µM (top of the series)
Summary of the method: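 Cells seeded at 5,000 per well were treated with compounds over a concentration series and loaded with oleic acid (400 uM, as added). Lipid droplet fluorescence (488 nm excitation, 500-530 nm channel) was read by laser-scanning cytometry and normalized to 20 uM Triacsin C.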

[5] = target: DNA dC->dU-editing enzyme APOBEC-3G (Homo sapiens) (UniProt Q9HC16); assay: qHTS for inhibitors of Vif-A3G interactions: Validation (AID 588379); also: 0% is about no effect
Summary of the method: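 HeLa cells stably expressing Vif and A3G-eYFP, 700 cells/well, incubated overnight at 37 deg C, then exposed to compound overnight at 37 deg C. Inhibition of Vif-mediated degradation read as increased yellow fluorescence (Ex 488/Em 500-530) by laser-scanning cytometry.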

[6] = test system: Zika virus NS2B-NS3 protease; assay: Primary screen GU AMC qHTS for Zika virus inhibitors (AID 1347154);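 also: 0% = no-inhibitor control and -100% = no-enzyme control; nearly all actives have a fitted effect of over 70% in size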
Summary of the method: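 Fluorogenic AMC-substrate cleavage by noncovalent NS2B-NS3 protease complex (25 nM, pH 8.0 Tris buffer with Tween 20) followed for 15 minutes at room temperature (~20% conversion). Percent inhibition from ex340/em450 signal change, fitted by 4-parameter Hill equation.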

[7] = Primary qHTS for small molecule stabilizers of the endoplasmic reticulum resident proteome: Secreted ER Calcium Modulated Protein (SERCaMP) assay (AID 1508630); also: % is scaled to controls: 0 for no effect and ±100 for the full control effect
Summary of the method: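 GLuc-SERCaMP-expressing SH-SY5Y cells, pretreated 16 h with compound, are challenged with thapsigargin to empty ER calcium stores; after 4 h, coelenterazine is added directly to the medium and luminescence is imaged.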

[8] = target: Glucocorticoid receptor (Homo sapiens) (UniProt P04150); assay: GR-GFP Redistribution (AID 450;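 active = compounds whose dose series gives a full or clear partial fitted curve of increased nuclear translocation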; also: potency is read from the fitted curve at half-maximal effect); details: U2OS GR-GFP nuclear translocation, laser cytometry, 2 h
[9] = target: Mitogen-activated protein kinase 10 (Mus musculus) (UniProt Q61831); assay: JNK3 AlphaScreen Assay (AID 530; active = well fitted curve in either direction with a large enough effect, not every such curve was filed as active;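 also: kinase came from lysate of stimulated human HepG2 cells; signal reports phosphorylation of biotinylated GST-cJun 1-79 at Ser73 with 10 µM ATP; % is scaled to controls: 0 for no effect and ±100 for the full control effect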)
Summary of the method: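 Room-temperature AlphaScreen kinase assay; pre-activated HepG2 lysate as JNK3 source, biotin-GST-cJun(1-79) substrate, 10 uM ATP, compound 15 min preincubation.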

[10] = target: Cytochrome P450 3A4 (Homo sapiens) (UniProt P08684); assay: qHTS Assay for Activators of Cytochrome P450 3A4 (AID 885); also: nearly all actives have a fitted effect of over 65% in size
Summary of the method: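 Steps: enzyme/substrate mix dispensed; compound added, 10 min RT; NADPH regeneration solution added, 60 min RT; luciferin detection buffer stops reaction; 20 min later luminescence measured.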

[11] = AP1 Signaling Pathway (AID 357; active = well fitted curve in either direction with a large enough effect, not every such curve was filed as active;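 also: ME-180 reporter cells stimulated with EGF at its EC50 level; % is scaled to controls: 0 for no effect and ±100 for the full control effect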)
Summary of the method: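 Modulation of EGF-driven AP-1 transcription was assessed with a beta-lactamase reporter in ME-180 cells. Compound and EC50 EGF were co-incubated 5 hours at 37 °C before 2.5-hour CCF4 loading at room temperature and dual-emission reading.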

[12] = target: Cytochrome P450 1A2 (Homo sapiens) (UniProt P05177); assay: p450-cyp1a2 (AID 410; calls by dose curve;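 also: -100% = full effect of reference inhibitor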)
Summary of the method: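 Inhibition was calculated relative to 57 uM furafylline (full inhibition). The reaction used human CYP1A2 at 20nM with Luciferin-ME at its Km, 100uM, driven by an NADPH-regenerating system for 60 min at room temperature.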

[13] = NFAT Signaling Pathway (AID 444; active = well fitted curve in either direction with a large enough effect, not every such curve was filed as active;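 also: carbachol stimulus at about its EC50 of 1 µM final; % is scaled to controls: 0 for no effect and ±100 for the full control effect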); details: Jurkat NFAT-bla M1, carbachol, beta-lactamase ratio, 5 h; at 38 µM (top of the series)
Summary of the method: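 Read-out: CCF4 FRET ratio (460 nm/530 nm) after 1 h RT dye loading, used for %activity and AC50 from titration series. Cells: Jurkat NFAT-β-lactamase/M1 line, treated with compound plus 1 uM carbachol for 5 h, 37 °C.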

[14] = target: Guanine nucleotide-binding protein G(i) subunit alpha-1 (Homo sapiens) (UniProt P63096); assay: qHTS Assay for Inhibitors of RGS12 GoLoco Motif Activity (Green Fluorophore) (AID 879);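 also: 0% = labeled peptide with Gαi1 and full inhibition = labeled peptide alone without protein; negative values mean loss of peptide binding seen as reduced polarization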
Summary of the method: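 Fluorescence polarization assay: 50 nM Gαi1 with 10 nM FITC-labeled RGS12 GoLoco peptide in 10 mM Tris pH 7.5, 150 mM NaCl, 0.1 mM GDP, 0.05% NP40, 10 min at room temperature with compound.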

[15] = target: Cytochrome P450 3A4 (Homo sapiens) (UniProt P08684); assay: qHTS Assay for Inhibitors and Substrates of Cytochrome P450 3A4 (AID 884); also: % is scaled to controls: 0 for no effect and ±100 for the full control effect; nearly all actives have a fitted effect of over 50% in size
Summary of the method: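 20 nM human CYP3A4 with 25 uM Luciferin-PPXE (at KM) in 200 mM KPO4, preincubated 10 min with compound; NADPH regeneration started a 60 min RT reaction. Luciferin detected by luminescence, normalized to 57 uM ketoconazole as full inhibition.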

[16] = qHTS Assay for Identification of Small Molecule Antagonists for NFkB Signaling Pathway (AID 895; active = well fitted inhibition curve with a large enough effect in the signal ratio, with a control signal flat, not every such curve was filed as active; the % refers to the signal ratio; also: % is scaled to controls: 0 for no effect and ±100 for the full control effect)
Summary of the method: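 Beta-lactamase reporter read-out (460 and 530 nm emission ratio, 405 nm excitation, 2 hrs substrate loading RT) after 5 hr stimulation with 10 pM TNF alpha in compound-treated NFkB-bla ME-180 cells in low-serum medium.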

[17] = qHTS Assay for Identification of Small Molecule Agonists for Hypoxia Response Element Signaling Pathway (AID 914; active = well fitted activation curve with a large enough effect in the signal ratio, with a control signal flat, not every such curve was filed as active; the % refers to the signal ratio; also: % of control where 0% means no effect); details: ME-180 HRE-bla reporter, beta-lactamase ratio, CoCl2, 17 h; activation: stronger effect = higher value
Summary of the method: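 ME-180 cells carrying an HRE-driven beta-lactamase reporter were treated with compounds in a titration series plus an EC50 level of CoCl2 for 17 h at 37 degrees Celsius; CCF4 readout as the 460nm/530nm ratio gave AC50 values.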

[18] = qHTS Assay for Identification of Small Molecule Agonists for Thrombopoietin (TPO) Signaling Pathway (AID 917); also: % is scaled to controls: 0 for no effect and ±100 for the full control effect
Summary of the method: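 We measured Glycoprotein IIb promoter–luciferase output in IL-3-starved Ba/F3 murine cells expressing the human TPO receptor after 24 hrs at 37 C with compounds and 26 pM TPO.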

[19] = target: Muscarinic acetylcholine receptor M1 (Rattus norvegicus) (UniProt P08482); assay: qHTS Assay for Antagonists of Acetylcholine Muscarinic M1 Receptor: Kinetic Measurement of Intracellular Calcium Response (AID 943);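 also: Fluo-4 calcium signal as peak divided by basal fluorescence over 4 min; nearly all actives have a fitted effect of over 75% in size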
Summary of the method: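 Intracellular calcium flux, recorded with Fluo-4 in a kinetic plate reader, served as signal; the response to carbachol at EC80 (100 nM final) was taken as maximal over minimal fluorescence after a 10 min compound pre-incubation in rat M1-CHO cells.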

[20] = target: Muscarinic acetylcholine receptor M1 (Rattus norvegicus) (UniProt P08482); assay: qHTS Assay for Antagonists of Acetylcholine Muscarinic M1 Receptor: Measurement of IP-One Response (AID 944); also: nearly all actives have a fitted effect of over 75% in size
Summary of the method: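 Steps: plate transfected CHO-M1 cells overnight; add test compound, 10 min; add carbachol (200 nM, EC80) in stimulation buffer with LiCl; incubate 30 min; add labelled IP1 tracer and anti-IP1 antibody in lysis buffer; read HTRF after 10 min.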

[21] = target: Pyruvate kinase (Leishmania mexicana) (UniProt Q27686); assay: qHTS Validation Assay for Inhibitors of Leishmania Mexicana Pyruvate Kinase (AID 945);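 also: 0% = DMSO only neutral control wells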
Summary of the method: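 LmPYK E451W 0.2 nM; 0.5 mM PEP, 0.1 mM ADP, 7 mM MgCl2, 50 mM KCl, imidazole pH 7.2, 0.01% Tween 20, 0.05% BSA; 1 h RT; PKLight luminescence; DMSO-normalized.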

[22] = target: Alpha-galactosidase (Coffea arabica) (UniProt Q42656); assay: Counterscreen for Glucocerebrosidase Inhibitors: qHTS Assay for Coffee Bean alpha-Galactosidase at pH 4.5 (AID 957);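 also: plate controls were enzyme alone for no effect and no enzyme for full effect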
Summary of the method: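 AC50 values derive from Hill-equation modeling of concentration-response data, normalized to no-enzyme and full-activity controls. The pH 4.5 citrate assay used 2 nM coffee bean enzyme and 80 uM fluorogenic substrate for 20 min.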

[23] = target: Alpha-galactosidase A (Homo sapiens) (UniProt P06280); assay: Counterscreen for Glucocerebrosidase Inhibitors: qHTS Assay for Human alpha-Galactosidase at pH 4.5 (AID 992); also: 0% is about no effect
Summary of the method: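 Concentration-response curves (0.7 nM to 77 uM final) were modeled with the Hill equation to give AC50. Reactions: 2 nM enzyme, 80 uM fluorogenic alpha-galactoside, pH 4.5 citric acid buffer, 20 min, room temperature.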

[24] = target: Alpha-galactosidase (Coffea arabica) (UniProt Q42656); assay: Counterscreen for Glucocerebrosidase Inhibitors: qHTS Assay for Coffee Bean alpha-Galactosidase at pH 5.9 (AID 998);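 also: plate controls were uninhibited enzyme for no effect and no-enzyme basal signal for full effect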
Summary of the method: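 Compounds were titrated from 0.7 nM to 77 uM against green coffee bean alpha-galactosidase (2 nM) using 80 uM fluorogenic 4-methylumbelliferyl substrate. After 20 min at room temperature, reactions were stopped at pH 10 and read by fluorescence.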

[25] = Confirmation and Secondary Assay for Modulators of Hemoglobin Beta Chain Splicing at IVS2 654 locus (AID 910);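 also: HeLa cells stably carrying EGFP split by mutant beta-globin IVS2-654 intron; per-well total GFP intensity by laser scanning cytometry after 2-day treatment; % of control where 0% means no effect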
Summary of the method: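 Readout: per-well total peak green fluorescence (488 nm ex, 500–520 nm em) from objects 5–250 µm, reflecting correct splicing of an EGFP-654 reporter. Compounds were applied for 2 days at 37 °C to overnight-plated HeLa EGFP-654 cells; controls were DMSO and 500 nM IVS2-654 PNA.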

[26] = Confirmation and Secondary Assay for Modulators of Hemoglobin Beta Chain Splicing at IVS2 705 locus (AID 930);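 also: HeLa cells stably expressing the EGFP-705 splicing reporter; % of control where 0% means no effect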
Summary of the method: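 HeLa cells stably carrying EGFP interrupted by mutant beta-globin IVS2-705 intron (CMV-driven) were seeded at 500 cells/well, treated next day with compound for 2 days at 37C; corrected splicing restores EGFP, read as total peak GFP intensity per well.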

[27] = measured here: cell count channel max response
[28] = measured here: lipid channel max response

Sequence of 3',5'-cyclic-AMP phosphodiesterase 4B (Homo sapiens) (Q07343 whole entry, looked up): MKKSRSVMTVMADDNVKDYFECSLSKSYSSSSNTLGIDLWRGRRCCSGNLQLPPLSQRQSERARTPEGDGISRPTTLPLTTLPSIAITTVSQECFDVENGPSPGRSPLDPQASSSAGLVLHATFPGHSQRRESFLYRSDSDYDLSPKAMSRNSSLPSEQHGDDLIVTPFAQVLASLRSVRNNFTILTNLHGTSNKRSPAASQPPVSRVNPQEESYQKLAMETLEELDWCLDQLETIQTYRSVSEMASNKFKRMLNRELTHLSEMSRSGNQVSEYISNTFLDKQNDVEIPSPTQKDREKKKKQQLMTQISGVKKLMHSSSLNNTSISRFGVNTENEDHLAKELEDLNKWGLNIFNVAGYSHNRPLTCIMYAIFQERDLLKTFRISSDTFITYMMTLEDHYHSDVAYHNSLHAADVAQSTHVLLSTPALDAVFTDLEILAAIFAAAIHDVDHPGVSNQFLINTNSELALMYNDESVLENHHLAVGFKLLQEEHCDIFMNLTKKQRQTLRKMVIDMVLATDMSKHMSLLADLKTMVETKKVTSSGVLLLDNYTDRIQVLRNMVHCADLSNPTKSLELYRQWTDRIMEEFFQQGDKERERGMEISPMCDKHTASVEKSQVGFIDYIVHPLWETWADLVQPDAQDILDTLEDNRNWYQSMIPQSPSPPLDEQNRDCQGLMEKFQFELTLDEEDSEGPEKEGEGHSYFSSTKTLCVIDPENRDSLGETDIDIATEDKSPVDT
Sequence of Cytochrome P450 3A4 (Homo sapiens) (P08684 whole entry, looked up): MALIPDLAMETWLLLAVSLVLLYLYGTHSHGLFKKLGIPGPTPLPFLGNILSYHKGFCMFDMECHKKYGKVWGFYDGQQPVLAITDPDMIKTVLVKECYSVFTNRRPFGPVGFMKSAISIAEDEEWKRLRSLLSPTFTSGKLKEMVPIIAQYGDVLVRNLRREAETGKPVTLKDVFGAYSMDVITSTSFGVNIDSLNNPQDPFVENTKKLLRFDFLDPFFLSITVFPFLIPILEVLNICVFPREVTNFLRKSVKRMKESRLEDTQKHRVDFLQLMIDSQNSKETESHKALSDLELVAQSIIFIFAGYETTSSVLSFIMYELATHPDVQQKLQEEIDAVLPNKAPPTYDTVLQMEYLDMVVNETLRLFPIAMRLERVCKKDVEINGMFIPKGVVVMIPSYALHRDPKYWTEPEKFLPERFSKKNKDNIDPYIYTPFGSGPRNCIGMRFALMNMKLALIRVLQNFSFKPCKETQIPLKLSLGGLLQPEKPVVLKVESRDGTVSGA
Sequence of Glucocorticoid receptor (Homo sapiens) (P04150 whole entry, looked up, the tested form may be a part): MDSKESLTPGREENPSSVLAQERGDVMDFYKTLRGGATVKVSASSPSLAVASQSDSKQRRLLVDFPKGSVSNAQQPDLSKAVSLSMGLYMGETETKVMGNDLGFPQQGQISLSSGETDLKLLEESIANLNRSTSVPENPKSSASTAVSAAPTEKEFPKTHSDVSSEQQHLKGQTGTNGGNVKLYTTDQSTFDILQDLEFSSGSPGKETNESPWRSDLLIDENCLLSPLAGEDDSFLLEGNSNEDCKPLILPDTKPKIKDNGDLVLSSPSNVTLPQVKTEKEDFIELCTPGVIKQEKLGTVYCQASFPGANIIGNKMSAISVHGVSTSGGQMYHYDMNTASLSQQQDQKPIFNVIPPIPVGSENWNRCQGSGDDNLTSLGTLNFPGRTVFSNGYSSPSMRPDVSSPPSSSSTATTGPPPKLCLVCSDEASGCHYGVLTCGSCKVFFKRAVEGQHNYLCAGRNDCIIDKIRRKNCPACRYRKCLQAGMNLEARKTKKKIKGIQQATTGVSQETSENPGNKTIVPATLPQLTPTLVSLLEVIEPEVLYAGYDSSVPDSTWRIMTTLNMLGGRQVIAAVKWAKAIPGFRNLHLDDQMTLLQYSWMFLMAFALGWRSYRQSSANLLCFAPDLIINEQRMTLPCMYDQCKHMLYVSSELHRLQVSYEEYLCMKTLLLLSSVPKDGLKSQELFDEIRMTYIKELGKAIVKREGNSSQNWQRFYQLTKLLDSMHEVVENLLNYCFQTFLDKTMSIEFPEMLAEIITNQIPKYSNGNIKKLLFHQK
Sequence of DNA dC->dU-editing enzyme APOBEC-3G (Homo sapiens) (Q9HC16 whole entry, looked up): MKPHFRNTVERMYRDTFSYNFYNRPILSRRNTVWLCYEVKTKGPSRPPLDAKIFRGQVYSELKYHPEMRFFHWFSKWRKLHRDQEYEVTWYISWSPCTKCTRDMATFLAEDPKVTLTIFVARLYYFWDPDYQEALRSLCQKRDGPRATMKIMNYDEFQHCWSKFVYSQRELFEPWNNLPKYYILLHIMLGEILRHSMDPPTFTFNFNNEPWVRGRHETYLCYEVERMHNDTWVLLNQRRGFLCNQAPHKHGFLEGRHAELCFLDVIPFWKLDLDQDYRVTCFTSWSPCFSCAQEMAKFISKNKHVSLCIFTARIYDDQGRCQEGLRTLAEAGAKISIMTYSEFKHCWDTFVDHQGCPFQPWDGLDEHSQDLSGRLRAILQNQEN
Sequence of Muscarinic acetylcholine receptor M1 (Rattus norvegicus) (P08482 whole entry, looked up): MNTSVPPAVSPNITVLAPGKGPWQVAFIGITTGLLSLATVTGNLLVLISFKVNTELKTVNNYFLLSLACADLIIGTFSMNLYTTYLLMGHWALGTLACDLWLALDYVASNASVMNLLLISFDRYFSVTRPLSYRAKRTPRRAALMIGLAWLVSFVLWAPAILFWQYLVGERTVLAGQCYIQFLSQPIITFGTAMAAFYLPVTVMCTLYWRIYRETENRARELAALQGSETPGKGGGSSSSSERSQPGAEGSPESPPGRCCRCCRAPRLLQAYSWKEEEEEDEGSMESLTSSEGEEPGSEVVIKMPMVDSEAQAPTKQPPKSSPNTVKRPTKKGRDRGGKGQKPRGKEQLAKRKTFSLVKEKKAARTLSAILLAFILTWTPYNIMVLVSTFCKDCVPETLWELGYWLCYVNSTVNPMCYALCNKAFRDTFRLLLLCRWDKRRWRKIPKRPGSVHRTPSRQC
Sequence of Alpha-galactosidase (Coffea arabica) (Q42656 whole entry, looked up): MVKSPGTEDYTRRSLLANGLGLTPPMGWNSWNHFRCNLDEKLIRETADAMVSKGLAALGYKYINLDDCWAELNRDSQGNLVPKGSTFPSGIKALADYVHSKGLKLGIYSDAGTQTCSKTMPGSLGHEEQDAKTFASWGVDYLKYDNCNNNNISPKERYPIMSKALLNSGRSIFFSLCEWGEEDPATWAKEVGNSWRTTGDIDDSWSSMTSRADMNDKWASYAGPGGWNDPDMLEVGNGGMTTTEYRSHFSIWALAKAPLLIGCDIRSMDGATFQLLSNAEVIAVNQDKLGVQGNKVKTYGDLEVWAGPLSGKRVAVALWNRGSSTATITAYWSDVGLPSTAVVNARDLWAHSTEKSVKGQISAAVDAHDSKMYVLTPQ
Sequence of Cytochrome P450 2D6 (Homo sapiens) (P10635 whole entry, looked up): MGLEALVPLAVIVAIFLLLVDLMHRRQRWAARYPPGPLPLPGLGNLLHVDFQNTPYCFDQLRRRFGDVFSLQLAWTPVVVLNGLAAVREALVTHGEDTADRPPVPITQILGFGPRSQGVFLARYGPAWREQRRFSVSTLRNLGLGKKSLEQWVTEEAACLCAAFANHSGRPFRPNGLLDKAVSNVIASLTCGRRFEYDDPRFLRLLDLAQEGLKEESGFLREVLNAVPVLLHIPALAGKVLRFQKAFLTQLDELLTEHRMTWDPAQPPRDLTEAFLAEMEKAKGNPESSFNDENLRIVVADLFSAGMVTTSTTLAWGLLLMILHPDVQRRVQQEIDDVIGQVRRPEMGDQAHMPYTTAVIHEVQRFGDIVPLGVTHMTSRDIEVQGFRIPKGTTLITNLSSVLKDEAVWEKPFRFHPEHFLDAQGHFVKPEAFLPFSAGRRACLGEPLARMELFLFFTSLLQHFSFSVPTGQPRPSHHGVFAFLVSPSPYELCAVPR
Sequence of Pyruvate kinase (Leishmania mexicana) (Q27686 2-499 E452W): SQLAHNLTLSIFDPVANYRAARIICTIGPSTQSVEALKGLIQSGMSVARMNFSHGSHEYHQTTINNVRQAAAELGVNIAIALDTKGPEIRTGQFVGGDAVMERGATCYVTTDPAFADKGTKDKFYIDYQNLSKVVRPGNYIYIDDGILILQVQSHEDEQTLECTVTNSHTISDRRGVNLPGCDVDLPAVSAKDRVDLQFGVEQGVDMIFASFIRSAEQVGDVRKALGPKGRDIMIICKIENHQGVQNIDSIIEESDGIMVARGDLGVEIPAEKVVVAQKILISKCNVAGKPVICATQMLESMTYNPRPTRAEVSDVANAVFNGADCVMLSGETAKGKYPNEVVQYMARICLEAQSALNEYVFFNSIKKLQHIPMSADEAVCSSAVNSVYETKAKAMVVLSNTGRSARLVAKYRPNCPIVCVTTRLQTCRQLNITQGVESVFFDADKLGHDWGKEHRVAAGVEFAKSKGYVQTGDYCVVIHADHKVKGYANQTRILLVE
Sequence of Guanine nucleotide-binding protein G(i) subunit alpha-1 (Homo sapiens) (P63096 whole entry, looked up): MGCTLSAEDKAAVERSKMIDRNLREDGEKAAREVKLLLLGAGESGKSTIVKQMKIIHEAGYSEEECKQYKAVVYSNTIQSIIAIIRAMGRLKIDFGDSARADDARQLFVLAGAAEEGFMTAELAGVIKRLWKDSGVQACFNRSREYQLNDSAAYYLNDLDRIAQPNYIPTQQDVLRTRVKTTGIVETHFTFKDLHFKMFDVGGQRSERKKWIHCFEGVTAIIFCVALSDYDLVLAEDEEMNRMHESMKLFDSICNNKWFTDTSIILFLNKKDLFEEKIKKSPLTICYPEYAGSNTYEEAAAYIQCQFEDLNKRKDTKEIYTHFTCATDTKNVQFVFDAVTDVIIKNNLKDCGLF

CCCN[C@@H]1CCc2c(OC)cccc2[C@@H]1C
active: Potency [3] 0.251 µM
inactive: Potency [1] > 46 µM | Potency [2] | activity change, negative = inhibition [4] -0.687% | Potency [5] | Potency [6] | Potency [7]
-24%: max response [4, 28]
-20.9%: max response [4, 27]

C=CCN1C[C@H](C)N([C@@H](c2ccccc2)c2ccc(C(=O)N(CC)CC)cc2)C[C@H]1C
inactive: Potency [8] > 46 µM | Potency [1] > 46 µM | outcome [9] | Potency [2] | Potency [10] | activity change, negative = inhibition [4] 7.78% | Potency [5] | Potency [6] | Potency [7]
14.7%: max response [4, 27]
20%: max response [4, 28]

NC[C@H](CP(=O)(O)O)c1ccc(Cl)cc1
inactive: outcome [11] | Potency [12] | activity change, negative = inhibition [13] 3.15% | Potency [8] > 46 µM | Potency [1] > 46 µM | outcome [9] | Potency [2] | outcome [14] | Potency [15] | Potency [16] | activation [17] -2.39% | outcome [18] | Potency [19] | Potency [20] | outcome [21] | outcome [22] | outcome [23] | outcome [24] | Potency [6] | Potency [7]

CC1OC(=O)C(C(C)C)NC(=O)C(C(C)C)OC(=O)C(C(C)C)NC(=O)C(C)OC(=O)C(C(C)C)NC(=O)C(C(C)C)OC(=O)C(C(C)C)NC(=O)C(C)OC(=O)C(C(C)C)NC(=O)C(C(C)C)OC(=O)C(C(C)C)NC1=O (stereo not drawn)
-94.2%: max response [4, 28]
inactive: Potency [10] | Potency [25] | outcome [26] | Potency [6] | Potency [7]
0.207%: max response [4, 27]
active: Potency [4] 0.316 µM
